TRPV1 ag = agonists of human vanilloid receptor 1 (TRPV1). Q8NER1. TRPV1-expressing cells, Fluo-8 calcium influx, agonist mode. activation, % at 8.33 µM. 0.19% of 320,000 active. AID 540275; in the data active = activation above about 80%; inconclusive = between about 30% and that limit
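TRPV1-expressing cells were cultured overnight at 35.5C and loaded with Fluo-8 calcium dye for 40 to 90 min at room temperature. After a 10 s baseline, compound was added and calcium influx was read kinetically for 3 min (ex 480/em 520 nm).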
TRPV1 PAM = potentiators of human vanilloid receptor 1 (TRPV1) | Q8NER1 | potentiation, % at 8.33 µM | TRPV1-expressing cells, Fluo-8 calcium influx, capsaicin EC20 potentiation | 0.02% of 320,000 active; in the data active = potentiation above about 80%; inconclusive = between about 30% and that limit
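TRPV1-expressing cells were cultured overnight at 35.5C and loaded with Fluo-8 calcium dye for 40 to 90 min at room temperature. After a 10 s baseline, compound was added and calcium influx was read kinetically for 3 min (ex 480/em 520 nm).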
uPA surface inh = cell surface uPA generation inhibition. cell surface uPA generation assay, qHTS. Potency, µM (series often up to 38.3 µM), actives largely listed as inhibitors. 0.31% of 330,000 active. AID 540303; active = well fitted inhibition curve with a large enough effect; inconclusive = small, poorly fitted or top-dose-only effect; inactive = no such curve, though single readings can be large or run the other way; tested in mouse RAW 264.7 cells; also: nearly all actives have a fitted effect of over 55% in size
RORg inh = blocks mouse ROR gamma transcriptional activity; Drosophila S2 Gal4-RORgamma UAS-luciferase reporter, 20 h; 5.4% of 310,000 active; Potency, µM (highest dose often 53.6 µM), most hits filed as inhibitors; also: nearly all actives have a fitted effect of over 60% in size
Target sequence (P51450 whole entry, looked up, the tested form may be a part): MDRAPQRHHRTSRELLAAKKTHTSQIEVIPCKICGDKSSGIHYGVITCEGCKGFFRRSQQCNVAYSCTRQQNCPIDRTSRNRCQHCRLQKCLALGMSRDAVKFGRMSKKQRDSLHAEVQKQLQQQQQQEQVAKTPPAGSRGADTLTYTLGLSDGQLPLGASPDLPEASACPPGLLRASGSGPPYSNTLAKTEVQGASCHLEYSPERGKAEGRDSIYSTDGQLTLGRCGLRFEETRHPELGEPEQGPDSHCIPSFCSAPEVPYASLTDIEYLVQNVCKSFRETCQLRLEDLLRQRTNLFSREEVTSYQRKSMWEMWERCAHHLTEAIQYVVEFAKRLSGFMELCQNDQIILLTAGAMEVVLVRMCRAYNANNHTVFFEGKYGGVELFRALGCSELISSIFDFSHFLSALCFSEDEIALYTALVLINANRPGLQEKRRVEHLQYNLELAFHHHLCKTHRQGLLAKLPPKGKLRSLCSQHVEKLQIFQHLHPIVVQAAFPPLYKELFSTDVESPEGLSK
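Using a luciferase readout, inhibitors were identified by reduced reporter activity in Drosophila cells coexpressing a copper-inducible Gal4–ROR gamma fusion and UAS-driven Photinus luciferase, incubated 20 hr after 700 uM copper sulfate.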
Gal4-VP16 FLuc = inhibits Gal4-VP16 luciferase reporter, ROR gamma counter-screen; Drosophila S2 Gal4-VP16 UAS-luciferase, luminescence, 20 h; Potency, µM (titrated, usually from 53.6 µM), usual class: inhibitors; 3.5% of 310,000 active; AID 2546;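 also: Gal4-VP16 expression switched on by copper sulfate through the metallothionein promoter; nearly all actives have a fitted effect of over 50% in size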
Large screens that a line does not name were inactive. Hits are enriched below; roughly 5.8% of the tested compounds scored in any of these assays. Unless noted, calls follow the shape of the dose curve; as a rule, active = well fitted curve in the direction sought with a large enough effect; inconclusive = small, poorly fitted or top-dose-only effect, or another doubt; inactive = no such curve, though single readings can be large; an effect the other way counts as inactive or inconclusive.

CC(=O)c1cccc(S(=O)(=O)Nc2ccccc2N2CCOCC2)c1	none (no result: TRPV1 ag, TRPV1 PAM, RORg inh, Gal4-VP16 FLuc)
CC(C)C[C@@H](CN)NC(=O)c1nc[nH]c1C(=O)N[C@@H](CC(C)C)C(=O)CNC[C@H](C)NC(=O)c1nc[nH]c1C(=O)N[C@@H](C)C(=O)O	none (no result: TRPV1 ag, TRPV1 PAM, RORg inh, Gal4-VP16 FLuc)
CN1CCN(c2ncc3nc(CCc4ccccc4)c(=O)n(Cc4ccc(F)cc4)c3n2)CC1	none (no result: TRPV1 ag, TRPV1 PAM, uPA surface inh)
O=C(COc1ccccc1)Nc1cc(C(F)(F)F)ccc1N1CCCC1	none
O=C(N/N=C/c1ccccc1O)C(=O)N1CCCCCC1	RORg inh 13µM, Gal4-VP16 FLuc 13µM
COC(=O)[C@H]1O[C@@H](c2cc(OC)c(C)c(OC)c2OCc2ccccc2)[C@H](C)[C@H]2O[C@@]12C	none (no result: TRPV1 ag, TRPV1 PAM, uPA surface inh)
COc1ccc(CCN(Cc2ccccn2)C(=S)Nc2cccc(C)c2)cc1OC	RORg inh 10µM
O=C(Nc1ccc(COc2ccccc2)cc1)Nc1cccc(C(=O)O)c1	none
COC(=O)C(Cc1ccccc1)NC(=S)NC(=O)c1ccccc1 (stereo unspecified)	TRPV1 ag inconclusive, RORg inh 3.16µM, Gal4-VP16 FLuc inconclusive
COC(=O)[C@@]1(Cc2ccc(OC)cc2)[C@@H]2[C@@H](CC(=O)[C@H]2CC(=O)C(=O)N2CCCC2)CN1C(=O)c1ccccc1	none (no result: TRPV1 ag, TRPV1 PAM, uPA surface inh)
CCCCSc1cnn(-c2ccccc2)c(=O)c1SCCCC	TRPV1 ag inconclusive, RORg inh inconclusive, Gal4-VP16 FLuc 14.1µM (no result: uPA surface inh)
CCOC(=O)C/C(=N\Nc1ncnc2ccccc12)c1ccccc1	RORg inh 6.3µM, Gal4-VP16 FLuc 6.3µM
CCC/C=C(\CCC)C(NC(=O)c1ccccc1)c1ccc(C(=O)OC)cc1 (stereo unspecified)	none (no result: TRPV1 ag, TRPV1 PAM, uPA surface inh)
Cc1csc(N/N=C/c2c(F)cccc2Cl)n1	RORg inh inconclusive, Gal4-VP16 FLuc inconclusive
CC[C@H](NC(=O)[C@H](CCC(=O)O)NC(=O)[C@H](CCC(=O)O)NC(=O)[C@H](CC(=O)O[S+](=O)([O-])c1cccc2c(NCCN)cccc12)NC(=O)[C@H](CCC(=O)O)NC(=O)[C@H](CC(=O)O)NC(C)=O)C(=O)ON[C@@H](C)C(=O)N[C@@H](CO)C(=O)N[C@@H](CCCCNC(=O)c1ccc(N=Nc2ccc(N(C)C)cc2)cc1)C(N)=O	none (no result: TRPV1 ag, TRPV1 PAM, uPA surface inh)
O=C(Cc1cccs1)N1CCN(c2nc(-c3ccc(Cl)cc3)cs2)CC1	RORg inh 13µM, Gal4-VP16 FLuc inconclusive (no result: uPA surface inh)
O=C(CCCN1C(=O)/C(=C/c2ccccc2Cl)SC1=S)NNC(=O)c1ccc(Cl)cc1Cl	RORg inh 0.22µM, Gal4-VP16 FLuc 4.5µM
Cn1nc(-c2ccc(N3CCOCC3)c(NS(=O)(=O)c3ccc(Cl)cc3)c2)c2ccccc2c1=O	RORg inh 10µM
CC(CCc1ccccc1)NC(=O)c1ccc(NC(=O)c2ccccc2)cc1 (stereo unspecified)	RORg inh 2.8µM, Gal4-VP16 FLuc inconclusive
O=C(CCc1ccccc1)NC(c1cccs1)c1cc(Cl)c2cccnc2c1O (stereo unspecified)	RORg inh 0.63µM, Gal4-VP16 FLuc 0.79µM
S=c1[nH]nc(COc2ccccc2)n1C1CCCCC1	RORg inh 1.8µM, Gal4-VP16 FLuc 4µM
O=C(NC(=S)N1CCN(c2ccc(Cl)cc2[N+](=O)[O-])CC1)c1cccs1	TRPV1 ag inconclusive, RORg inh 0.28µM (no result: Gal4-VP16 FLuc)
CN(C)S(=O)(=O)c1ccc(NC(=O)c2ccc3ncsc3c2)cc1	TRPV1 ag 80.1
Cc1csc(NC(=O)CSc2ccc3nnc(-c4ccncc4)n3n2)n1	none
COCCn1c(=O)c(C)nc2cnc(OC)nc21	none (no result: TRPV1 ag, TRPV1 PAM, uPA surface inh)
Cc1sc2ncnc(NCCc3ccc(S(N)(=O)=O)cc3)c2c1C	RORg inh 8.9µM, Gal4-VP16 FLuc 2.5µM
O=C(NN=Cc1ccccc1C(=O)O)c1cccc(S(=O)(=O)Nc2cccc(C(F)(F)F)c2)c1	none (no result: TRPV1 ag, TRPV1 PAM, RORg inh, Gal4-VP16 FLuc)
O=C(NCc1ccccc1)c1ccco1	none
Cc1[nH]n2c(=O)cc(C(C)(C)C)nc2c1-c1ccccc1	RORg inh 1.4µM, Gal4-VP16 FLuc 3.2µM
C/C(=C1/C(=O)N(c2ccc([N+](=O)[O-])cc2)N=C1c1ccccc1)N(C)C	RORg inh inconclusive, Gal4-VP16 FLuc 14µM (no result: uPA surface inh)
CN(CCO)c1cc(Sc2nc3ccccc3s2)c2nonc2c1[N+](=O)[O-]	RORg inh 11µM, Gal4-VP16 FLuc 13µM (no result: uPA surface inh)
C=CCN1C(=O)C(CC(C)C)NC1=S (stereo unspecified)	none (no result: TRPV1 ag, TRPV1 PAM, uPA surface inh)
Cc1ccc(-c2nc3cc(N)ccc3o2)c(C)c1	RORg inh 11µM
CSc1nc(O)c(N=Nc2ccc(F)cc2F)c(=O)[nH]1	RORg inh inconclusive, Gal4-VP16 FLuc 10µM
COc1ccc(-c2cc(=O)c3c(O)cc(O)c(-c4cc(-c5cc(=O)c6c(O)cc(OC)cc6o5)ccc4OC)c3o2)cc1	none (no result: TRPV1 ag, TRPV1 PAM, uPA surface inh)
O=C(NC(=S)NCC1CCCO1)c1ccccc1[N+](=O)[O-] (stereo unspecified)	RORg inh 10µM
COc1ccc(C(=O)NNC(=O)CCc2nc3ccccc3c(=O)[nH]2)cc1	none (no result: TRPV1 ag, TRPV1 PAM, RORg inh, Gal4-VP16 FLuc)
CC(C)CCn1c(COc2ccccc2)n[nH]c1=S	RORg inh 1.1µM, Gal4-VP16 FLuc inconclusive
CCOC(=O)C1=C(C)NC(C)=C(C(=O)OCC)C1C(=O)OCC(=O)N(C)C	none
COc1ccccc1C(=O)NC(CCSC)C(=O)NCC(c1cccs1)N1CCOCC1 (stereo unspecified)	none (no result: RORg inh, Gal4-VP16 FLuc)
COc1ccccc1/C=C\C=N\NC(=O)c1ccco1	RORg inh inconclusive, Gal4-VP16 FLuc inconclusive
C=CCN(CC=C)C(=S)NC(=O)c1ccc(C)c(Br)c1	RORg inh 0.282µM, Gal4-VP16 FLuc 0.126µM
Fc1ccc(NC(=S)Nc2ccc(Cl)cc2Cl)cc1	RORg inh inconclusive
O=C(Nc1nnc(CCc2ccccc2)s1)c1cccc(F)c1	RORg inh 18µM
C=C1CCN(C(C(=O)O)C(C)C)S(=O)(=O)c2ccccc21 (stereo unspecified)	none (no result: TRPV1 ag, TRPV1 PAM, uPA surface inh)
Cc1cc(N2CCN(c3ccc(C(F)(F)F)cc3[N+](=O)[O-])CC2)c2ccccc2n1	uPA surface inh 14µM, Gal4-VP16 FLuc inconclusive
COc1ccc(/C=N/N=C2/NC(=O)C(c3ccccc3)S2)c(OC)c1 (stereo unspecified)	RORg inh 14µM
COc1ccc(NC(=O)NNC(=O)COc2ccc3cc(Br)ccc3c2)c(OC)c1	none
CC(/C=C1\NC(=S)NC1=O)=C\c1ccccc1	RORg inh inconclusive, Gal4-VP16 FLuc inconclusive
Cc1ccc2nc3ccc(N4CCCC4)nn3c(=O)c2c1	none
Cc1nc(N2CCOCC2)c2nc(-c3ccccc3)n(CC(C)(C)CN(C)C)c2n1	none (no result: TRPV1 ag, TRPV1 PAM, uPA surface inh)
CN(C1=C(NC(=O)c2ccc(Cl)cc2)C(=O)c2ccccc2C1=O)c1ccccc1	RORg inh 11µM, Gal4-VP16 FLuc 11µM
O=C(CCc1ccccc1)NCc1ccc2c(c1)OCO2	RORg inh inconclusive
CCN1C[C@@H]2[C@@H]3C(=O)N(Cc4ccccc4)C(=O)[C@@H]3[C@](CC)(C1=O)N2C(=O)c1ccc(C(F)(F)F)cc1	none (no result: TRPV1 ag, TRPV1 PAM, RORg inh, Gal4-VP16 FLuc)
CCOC(=O)[C@H]1[C@H]2COc3ccc(Cl)cc3[C@@H]2N2C(=O)c3cc(F)c(F)cc3NC(=O)[C@@]12C	TRPV1 ag 81.1 (no result: RORg inh, Gal4-VP16 FLuc)
CCOC(=O)[C@H]1[C@H]2COc3ccc(OC)cc3[C@@H]2N2C(=O)c3cc(OC)c(OC)cc3NC(=O)[C@@]12C	none (no result: RORg inh, Gal4-VP16 FLuc)
COc1ccccc1/C=C/C(=O)NCC(=O)N/N=C/c1cc(Br)ccc1OC	RORg inh 13µM
CS(=O)(=O)c1ccc(-c2nnc(NC(=O)C3=COCCO3)o2)cc1	none (no result: RORg inh, Gal4-VP16 FLuc)

High-throughput results from PubChem BioAssay.
